In the library only some 9.2% were active in any assay of this set; here they are far more common.
FLuc modulator: counter-screen for miR-21 project: firefly luciferase inhibitors or activators | P08659 | purified FLuc, Km substrates, luminescence inhibition | Potency, µM (doses to about 57.5 µM), for inactives: top-dose activity change, negative = inhibition, most hits filed as inhibitors | hit rate 6.9% among 360,000 | AID 588342;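 note: plate controls were vehicle for no effect and reference inhibitor for full effect; nearly all actives have a fitted effect of over 55% in size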
Target sequence (P08659 whole entry, looked up): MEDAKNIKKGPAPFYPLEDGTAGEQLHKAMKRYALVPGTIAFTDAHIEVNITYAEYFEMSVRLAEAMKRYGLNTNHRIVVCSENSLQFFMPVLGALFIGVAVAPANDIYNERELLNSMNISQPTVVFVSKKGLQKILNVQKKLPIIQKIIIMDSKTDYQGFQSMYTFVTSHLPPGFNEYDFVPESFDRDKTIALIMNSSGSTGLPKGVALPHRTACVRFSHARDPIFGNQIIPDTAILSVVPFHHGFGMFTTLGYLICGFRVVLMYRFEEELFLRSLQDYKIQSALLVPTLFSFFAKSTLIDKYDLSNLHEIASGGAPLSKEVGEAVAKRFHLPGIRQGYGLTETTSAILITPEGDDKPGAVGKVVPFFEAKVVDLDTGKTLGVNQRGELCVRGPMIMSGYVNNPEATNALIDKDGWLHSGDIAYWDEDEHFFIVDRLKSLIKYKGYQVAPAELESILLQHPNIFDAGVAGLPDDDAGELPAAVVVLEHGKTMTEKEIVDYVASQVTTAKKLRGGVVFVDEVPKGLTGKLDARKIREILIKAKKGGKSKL
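Purified P. pyralis luciferase (10nM final) with 10uM D-luciferin and 10uM ATP (Km levels) in 50mM Tris acetate pH 7.5, 10mM Mg acetate, 0.01% Tween-20, 0.05% BSA; qHTS 6-point titration, ~60 µM downward; luminescence read.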
Rab9 prom act: activates the Rab9 promoter; Huh7 Rab9 promoter-luciferase reporter, luminescence, 24 h; Potency, µM (series often up to 9.22 µM), without a hit: at the highest dose activation, negative = inhibition, hits mostly activators; hit rate 2.8% among 320,000; note: % of control where 0% means no effect; nearly all actives have a fitted effect of over 60% in size
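Measured in stably transfected Huh7 cells bearing a Rab9 promoter–luciferase construct: 24 h compound treatment at 37 °C, followed by luminescence detection.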
ELG1 genotox: induces genotoxicity in HEK293T cells with luciferase-tagged ELG1; HEK293T ELG1-luciferase reporter, luminescence, 16 h; Potency, µM (doses to about 46 µM), for the others: at the highest dose activity change, positive = activation, usual class: activators; hit rate 1.3% among 330,000; note: % of control where 0% means no effect; nearly all actives have a fitted effect of over 60% in size
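Luminescence read-out: rising ELG1-luciferase signal, reflecting elevated ELG1 protein under genetic stress, flags genotoxic compounds. Cells were treated for 16 hr at 37 °C before ONE-Glo detection.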
SMN2 splice enh: SMN2 splice variant enhancement | Potency, µM (doses to about 46.1 µM), inactives show at the highest dose activity change, positive = activation, hits mostly activators | hit rate 2.8% among 210,000 | HEK293 SMN2-luciferase splicing reporter, luminescence, 30-36 h | AID 1458; note: % of control where 0% means no effect; nearly all actives have a fitted effect of over 55% in size
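qHTS luciferase splicing reporter: luminescence rises when SMN2 exon 7 is included in transfected HEK293 cells. Compound exposure lasted 30-36 h at 37C, with 4.5 mM final sodium butyrate as control, followed by a ONE-Glo read.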
NPC1 prom act: activates the NPC1 promoter; Huh7 NPC1 promoter luciferase reporter, 24 h; Potency, µM (series often up to 9.22 µM), for the others: at the highest dose activation, usual class: activators; hit rate 2.4% among 320,000; AID 485313; note: % of control where 0% means no effect; nearly all actives have a fitted effect of over 60% in size
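Readout is luciferase luminescence, reflecting NPC1 promoter activation in stably transfected Huh7 cells after 24 h compound exposure at 37 °C in reduced-serum medium with 10% FBS.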
ELG1 repair inh: blocks ELG1-dependent DNA repair in HEK293T cells; HEK293T ELG1-luciferase reporter, luminescence, 16 h; DNA damage induced by 5-fluorouridine; Potency, µM (titrated, usually from 46.1 µM), for the others: at the highest dose activity change, negative = inhibition, most hits filed as inhibitors; hit rate 2.3% among 330,000; AID 504467; note: % is set by controls: 0 for no effect and ±100 for the full control effect; nearly all actives have a fitted effect of over 55% in size
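5-Fluorouridine DNA damage + compound/DMSO, 2,000 cells/well, 16 h, 37 °C/5% CO2. ONE-Glo, 30 min RT, luminescence. Readout = decrease in reporter signal.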
Starred values were filed as active, the others as inactive; ? = inconclusive; nt = no result given; [ ] = another dose, or the depositor's remark. Calls come from the whole dose curve; as a rule, active = well fitted curve in the direction sought with a large enough effect; inconclusive = small, poorly fitted or top-dose-only effect, or another doubt; inactive = no such curve, though single readings can be large; an effect the other way counts as inactive or inconclusive. Potency is the fitted concentration of half-maximal effect.

SMILES	FLuc modulator	Rab9 prom act	ELG1 genotox	SMN2 splice enh	NPC1 prom act	ELG1 repair inh
Cn1c2ccccc2c(=O)c2ccc(C#CC3(N)CCCCC3)cc21	6.7µM*	2µM*	7.3µM*	nt	4µM*	?
c1ccc2sc(SCN(C3CCCCC3)C3CCCCC3)nc2c1	nt	nt	nt	-6%[9.22 µM]	nt	nt
OCC[C@@H]1C[C@@H](O)[C@H](O)[C@]2(Cc3ccccc3O2)O1	6%	0%	5%	nt	-1%	-11%
CC1=C(c2cccc(Cl)c2)S(=O)(=O)NC1=NCc1ccccc1C	-1%	nt	nt	nt	nt	nt
COc1ccc(CNCCc2ccc(Cl)cc2)cc1OCc1ccccc1	3%	-14%	-12%	-54%	-5%	15µM*
CC1CN(S(=O)(=O)c2ccc(C(=O)Nc3nnc(-c4ccco4)o3)cc2)CC(C)O1 (centres undefined)	-11%	-30%	-15%	-37%	-4%	18µM*
COc1ccccc1Nc1nc(-c2ccc3c(c2)NC(=O)CO3)cs1	?	0%	-5%	-95%	-4%	?
CCN(C(=O)c1cccc(S(=O)(=O)N(C)C)c1)C12CC3CC(CC(C3)C1)C2	-2%	-12%	-8%	nt	-11%	?
COc1ccc(/C=C2\SC(=O)N(CC(=O)NCCCn3ccnc3)C2=O)cc1	9.5µM*	29%	13%	nt	27%	?
CCOc1ccc(-c2nnc(-c3cccs3)o2)cc1OCC	?	?	?	24%	3.5µM*	?
Fc1ccc(-c2nnc(NC3=NCCCCC3)o2)cc1	0.6µM*	0.089µM*	?	-21%	?	?
CCc1ccc(C2=NN(C(=O)OC)C(O)(C(F)(F)F)C2)cc1 (centres undefined)	2.7µM*	0.63µM*	?	-2%	0.45µM*	?
Cc1ccsc1C(=O)OCC(=O)NC1CCCC(C)C1C (centres undefined)	nt	nt	5%	nt	nt	12%
CC1CCN(c2oc(-c3cccc4ccccc34)nc2C#N)CC1	?	?	?	11µM*	?	?
CCN(CC)S(=O)(=O)c1ccc(NC(=O)COC(=O)CCc2cc(OC)c(OC)c(OC)c2)cc1	-1%	-2%	5%	27%	-2%	?
O=C(NCc1cccs1)c1cc2ccccc2o1	19µM*	4%	15%	7%	23%	?
O=C(Nc1ccccc1)Nc1cccc2nsnc12	7.6µM*	3.2µM*	?	11µM*	4.5µM*	?
c1ccc(CCCNc2nnnc3ccccc23)cc1	nt	nt	nt	-16%[9.22 µM]	nt	nt
N#C/C(=C\c1c(N(Cc2ccccc2)Cc2ccccc2)nc2ccccn2c1=O)C(N)=O	0%	-3%	-1%	-10%	2%	16µM*
O=C(COC(=O)c1cnccn1)N=c1sccn1Cc1ccccc1Cl	-2%	-2%	7%	nt	-2%	-20%
Cc1nc2cc3c(cc2c(C)c1C(=O)OC(C)C)OCO3	?	18%	1%	?	10%	4%
CCCCSc1nsc(NC(C)=O)n1	11µM*	1.4µM*	?	18µM*	2.2µM*	?
COc1ccc(NC(=O)c2oc3ccccc3c2C)cn1	0%	5%	2%	nt	1%	-2%
Brc1c(CSc2nc3ccccc3s2)nc2ncccn12	12µM*	3.2µM*	?	7.1µM*	3.2µM*	?
N#CCc1nn(-c2ccc(F)cc2)c(N)c1C#N	-1%	-2%	0%	3%	-2%	12%
SMILES	FLuc modulator	Rab9 prom act	ELG1 genotox	SMN2 splice enh	NPC1 prom act	ELG1 repair inh
CC1(C)Cc2nc3sc4c(SCC(=O)O)ncnc4c3cc2CO1	0.38µM*	?	5%	nt	?	?
Cc1n[nH]c(=O)c2c(NC(=O)COC(=O)Cc3ccc(Cl)cc3Cl)oc(C)c12	2%	-7%	-1%	nt	0%	-1%
O=c1[nH]c(-c2cccnc2)nc2ccccc12	-2%	-7%	0%	1%	0%	11%
CC(NC(=O)C1CCCN1S(=O)(=O)c1cccc2nsnc12)c1ccccc1 (centres undefined)	0%	-4%	0%	nt	-1%	8%
COC(=O)c1ccc(N/C(C)=C/C(=O)c2ccc(C)o2)cc1	12µM*	1%	18%	20%	0%	?
CC(=O)Nc1ccc(C2=NN(Cc3nnc(-c4ccccc4)o3)C(=O)SC2)cc1	?	9%	-3%	15%	8%	16µM*
O=C(Cc1ccccc1)N1CCCC(c2nc(-c3ccc(S(=O)(=O)N4CCCC4)cc3)no2)C1 (centres undefined)	6%	1%	-15%	-45%	-5%	?
CC(C)n1cnc2cc(NCc3ccco3)ccc21	17µM*	?	21%	?	?	?
COc1cc([N+](=O)[O-])ccc1N1C(=O)C2C3C=CC(C4CC34)C2C1=O (centres undefined)	13µM*	0%	-3%	-14%	-10%	-6%
Cc1cc(NC(=O)CSc2ncnc3c2cnn3-c2ccccc2)no1	-4%	-3%	-11%	-16%	-6%	?
COc1cccc([C@@H]2Oc3ccc(OC)cc3C(=O)[C@H]2OC(=O)NCc2ccc3c(c2)OCO3)c1	6µM*	?	?	13%	-2%	?
Nc1c(C(=O)N/N=C/c2cccnc2)oc2nc(-c3ccccc3)cc(-c3ccco3)c12	-1%	-6%	2%	nt	-4%	7.3µM*
O=C(N/N=C/c1ccc[nH]1)c1ccccc1O	9.5µM*	?	?	nt	23%	?
Cc1ccn2c(Nc3ccc4c(c3)OCO4)c(-c3ccc(N(C)C)cc3)nc2c1	?	nt	nt	16µM*	nt	nt
CC(NC(=O)CN1C(=O)NC2(CCCC2)C1=O)c1ccc2ccccc2c1 (centres undefined)	nt	1%	3%	nt	-8%	0%
CCOCCc1nnc(NC(=O)c2cc(OC)c(OC)c(OC)c2)s1	0%	2%	3%	16µM*	-1%	5%
COC(=O)c1cccc(NC(=O)c2cc3ccccc3o2)c1	2.1µM*	0.71µM*	16%	nt	0.71µM*	?
Cc1cc(Oc2ccc(C#N)cc2)nc(NCc2ccccc2)n1	3%	-8%	1%	-57%	-3%	?
O=C(NC1CCN(C(=O)N2c3ccccc3Sc3ccccc32)CC1)c1ccco1	-1%	-4%	-27%	-33%	-1%	23µM*
O=C(Cn1c(NCCCCl)nc2ccccc21)c1ccccc1	2%	1%	-1%	nt	-1%	4%
COC(=O)Cc1ccc(NC(=S)N2CCCCC2C)cc1 (centres undefined)	4.8µM*	18%	10%	6%	10%	?
O=C(N/N=C/c1oc(O)c2ccccc12)c1ccccc1O	11µM*	-5%	14%	-10%	-2%	25%
